SMILES strings stand for the structures. “And” between values parts separate entries of the source, which are not always exact repeats. Identical values can stand only once. Results filed as inconclusive are left out. The source made the active and inactive calls. Calls come from the whole dose curve; as a rule, active = well fitted activation curve with a large enough effect in the repeat runs; inconclusive = weak or mixed curves; inactive = no such curve, though single readings can be large or run the other way.
% is set by controls: 0 for no effect and ±100 for the full control effect; potency is the fitted concentration of half-maximal effect.

Chain of Nuclear receptor subfamily 1 group I member 2 (Rattus norvegicus) (Q9R1A7 whole entry, looked up): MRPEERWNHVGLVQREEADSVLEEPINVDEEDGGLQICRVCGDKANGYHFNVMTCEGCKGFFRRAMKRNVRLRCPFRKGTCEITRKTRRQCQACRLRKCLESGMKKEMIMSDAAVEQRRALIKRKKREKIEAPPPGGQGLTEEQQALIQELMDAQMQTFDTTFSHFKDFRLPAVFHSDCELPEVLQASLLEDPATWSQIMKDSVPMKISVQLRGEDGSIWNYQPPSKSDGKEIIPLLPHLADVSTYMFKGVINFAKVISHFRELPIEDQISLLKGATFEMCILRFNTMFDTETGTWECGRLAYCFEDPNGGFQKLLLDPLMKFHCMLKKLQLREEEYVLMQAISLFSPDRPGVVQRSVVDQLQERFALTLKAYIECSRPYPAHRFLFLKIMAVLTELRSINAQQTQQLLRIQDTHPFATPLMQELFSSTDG

This assay addresses Nuclear receptor subfamily 1 group I member 2 (Rattus norvegicus) (UniProt Q9R1A7). In words: Rat pregnane X receptor (rPXR) activation by small molecules, qHTS assay (AID 1346983). Note: nearly all actives have a fitted effect of over 20% in size. Particulars: rPXR luciferase reporter cells, One-Glo luminescence, 24 h; max activation: stronger effect = higher value. An excerpt:
National Center for Advancing Translational Sciences [NCATS] NIH Chemical Genomics Center [NCGC] U.S. Environmental Protection Agency [EPA] National Institutes of Environmental Health Sciences [NIEHS] National Toxicology Program [NTP] Assay overview: The Pregnane X receptor (PXR), a ligand activated nuclear receptor plays a critical role in the regulation of genes involved in drug metabolism and transporters. PXR binds xenobiotics and when compounds interact with PXR produces enhanced expression of CYP3A genes. In humans PXR activation and CYP3A4 induction can be problematic due to their interactions with co-medicated drugs and decrease their efficacy or increase their own metabolism. However, there are known species-specific differences with regard to PXR activation that should be taken into account when animal PXR data are extrapolated to humans. A cell based rat PXR (rPXR) assay (developed by Puracyp, Inc., CA) was used to assess the activation of rPXR.
Assay Protocol Summary: rPXR cells were dispensed at 2,000 per well in 5uL of assay medium into white, solid-bottom 1536-well plates using a Multidrop Combi dispenser (Thermo Scientific). The assay plates were incubated at 37 C for 5hr before transferring 23 nL of test compounds dissolved in DMSO and positive control via Pintool station (Wako). The assay plates were incubated at 37 C for 24 hr. Then 5ul One-Glo assay reagent (Promega) was added to each plate by a Flying Reagent Dispenser (FRD, Aurora Discovery) and following 30 min incubation at room temperature, luciferase activity was quantified on a ViewLux plate reader (Perkin Elmer).
As for `O=C1OC(OC(=O)c2cccnc2Nc2cccc(C(F)(F)F)c2)c2ccccc21` (stereo not given), the max activation was -3.51% (inactive). On the same count and under the same terms, the same measure for `Nc1ncnc2c1ncn2[C@@H]1O[C@H](COP(=O)(O)O)[C@@H](O)[C@H]1O`: -2.61% (inactive); for `Oc1c(Br)cc(Br)c2cccnc12`: -2.52% (inactive); for `Cc1cccc(C)c1NC(=O)CN1CCN(CCCC(c2ccc(F)cc2)c2ccc(F)cc2)CC1`: 3.4% (inactive).

In the case of `CNCC[C@H](Oc1cccc2ccccc12)c1cccs1`, the max activation was -8.93% (inactive).

As to `CCCCCCCCCCOCC(O)CN` (stereo not given), the max activation was -17.7% (inactive).

Regarding `CCCN(CCc1cccs1)[C@H]1CCc2c(O)cccc2C1`, the max activation is -1.95% (inactive). For `CCCCCCCC/C=C\CCCCCCCC(=O)NCc1ccc(O)c(OC)c1`, the max activation is -4.67% (inactive). For `CN1[C@@H]2CC[C@H]1CC(OC(=O)C(CO)c1ccccc1)C2` (stereo not given in full), the max activation is -0.936% (inactive).

For the compound `COc1cccc(CCc2ccccc2OCC(CN(C)C)OC(=O)CCC(=O)O)c1` (stereo not given), the max activation is -1.75% (inactive). Turning to `CCN(CC)CCSC(=O)C(c1ccccc1)c1ccccc1`, the max activation is 3.39% (inactive) and -0.327% (inactive). On the same count and under the same terms, the same measure for `C[n+]1c2cc(N)ccc2cc2ccc(N)cc21` (tested in a mixture with another compound): -10.5% (inactive); for `COc1cc(C(=O)NS(=O)(=O)c2ccccc2C)ccc1Cc1cn(C)c2ccc(NC(=O)OC3CCCC3)cc12`: -0.0293% (inactive).

Consider `CCOC(=O)C1=C(C)NC(C)=C(C(=O)OCC)C1c1ccccc1/C=C/C(=O)OC(C)(C)C`, for which the Potency was 3.55 µM (active). With `S=P(N1CC1)(N1CC1)N1CC1`, the max activation was -4.01% (inactive).

Take `C=C(c1ccc(C(=O)O)cc1)c1cc2c(cc1C)C(C)(C)CCC2(C)C`: the max activation is -18.2% (inactive).

As for `CC(CN(C)C)CN1c2ccccc2CCc2ccccc21` (stereo not given), the max activation was -1.19% (inactive). As for `Cc1c(C)n(Cc2ccccc2)c2ccc(C(=O)OCCN(C)C)cc12`, the max activation was 1.71% (inactive).

As for `C/C=C/C=N/NC(=O)c1ccncc1`, the max activation was -3.54% (inactive). The same measure, in the same setting: the same measure for `NC(=O)C(=O)N/N=C/c1ccc([N+](=O)[O-])o1`: -0.701% (inactive); for `COc1ccccc1OCCNCC(O)COc1cccc2[nH]c3ccccc3c12` (stereo not given): 7.65% (inactive). Regarding `CCCCN(CCCC)CCC(O)c1cc2c(Cl)cc(Cl)cc2c2cc(C(F)(F)F)ccc12` (stereo not given), the max activation was -2.62% (inactive). On the same count and under the same terms, then `COc1cc(C=C2CCC/C(=C\c3ccc(O)c(OC)c3)C2=O)ccc1O`, with -7.88% (inactive). As for `COC(=O)C1=C(C)NC(C)=C(C(=O)OCCCN2CCC(c3ccccc3)(c3ccccc3)CC2)C1c1cccc([N+](=O)[O-])c1` (stereo not given), the Potency was 5.01 µM (active). Turning to `CCOC(=O)[C@@](C)(N)Cc1ccc(O)c(O)c1`, the max activation is -0.299% (inactive). Take `COCC(=O)O[C@]1(CCN(C)CCCc2nc3ccccc3[nH]2)CCc2cc(F)ccc2[C@@H]1C(C)C`: the max activation was -19.6% (inactive).

As to `CC(NCCC(c1ccccc1)c1ccccc1)c1ccccc1` (stereo not given), the max activation is -19.7% (inactive). As for `O=C1Nc2ccc(Cl)cc2[C@@](C#CC2CC2)(C(F)(F)F)O1`, the Potency was 28.2 µM (active). As for `CCCSS/C(CCO)=C(\C)N(C=O)Cc1cnc(C)nc1N`, the max activation is 9.56% (inactive). The same measure, in the same setting: the same measure for `CCCCCCCCCCCCCCNCCO`: 11.2% (inactive). On the same count and under the same terms, then `CN(Cc1cc(Br)cc(Br)c1N)C1CCCCC1`, with -3.03% (inactive). For `CCN(CC)CCOc1ccc(C(O)(Cc2ccc(Cl)cc2)c2ccc(C)cc2)cc1` (stereo not given), the max activation was -4.47% (inactive).

`CNC(=O)c1cc(Oc2ccc(NC(=O)Nc3ccc(Cl)c(C(F)(F)F)c3)cc2)ccn1`: the max activation was -24.5% (inactive). Still for that read-out and setting: the same measure for `C[C@@]12C(=O)OC(=O)[C@]1(C)C1CCC2O1`: -13% (inactive); for `CC(=O)Oc1ccc(C2(c3ccc(OC(C)=O)cc3)C(=O)Nc3ccccc32)cc1`: -4.61% (inactive) and -2.34% (inactive); for `NCCCC(O)(P(=O)(O)O)P(=O)(O)O`: -1.25% (inactive). On the same count and under the same terms, then `CC1=C(/C=C/C(C)=C/C=C/C(C)=C/C(=O)Nc2ccc(O)cc2)C(C)(C)CCC1`, with -17.3% (inactive).

For `N[C@@H](CSSC[C@H](N)C(=O)O)C(=O)O`, the max activation is -1.39% (inactive). Turning to `CCCCOc1ccc(C(=O)CCN2CCCCC2)cc1`, the max activation was -1.67% (inactive).

As to `C[C@H]1O[C@@H](O[C@H]2[C@@H](O)C[C@H](O[C@H]3[C@@H](O)C[C@H](O[C@H]4CC[C@@]5(C)[C@H](CC[C@@H]6[C@@H]5C[C@@H](O)[C@]5(C)[C@@H](C7=CC(=O)OC7)CC[C@]65O)C4)O[C@@H]3C)O[C@@H]2C)C[C@H](O)[C@@H]1O`, the max activation was -1.12% (inactive).

These data come from PubChem BioAssay (Tox21).
